Source: PubChem BioAssay AID493012 (Sanford-Burnham Center for Chemical Genomics, 2011)
Screen size: about 330,000 compounds; about 930 (0.28%) were called active. This is one part of a sample in which actives are shown more often than they occur.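 The calls were made as follows: active = inhibition of at least 40% at 20 µM, with no more than 30% in the related APOBEC3A deaminase screen; inactive = the rest.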

The compounds below were run against DNA dC->dU-editing enzyme APOBEC-3G (Homo sapiens) (UniProt Q9HC16) (assay: inhibition of human A3G ssDNA deamination – biochemical, fluorescence, single-stranded DNA substrate, uHTS, primary screen (AID 493012;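 also: plate controls were DMSO wells with A3G for no effect and wells lacking A3G enzyme for full effect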)). Settings: recombinant A3G, ssDNA deamination FAM/TAMRA fluorescence; at 20 µM; stronger effect = higher value.
Sequence of DNA dC->dU-editing enzyme APOBEC-3G (Homo sapiens) (Q9HC16 whole entry, looked up): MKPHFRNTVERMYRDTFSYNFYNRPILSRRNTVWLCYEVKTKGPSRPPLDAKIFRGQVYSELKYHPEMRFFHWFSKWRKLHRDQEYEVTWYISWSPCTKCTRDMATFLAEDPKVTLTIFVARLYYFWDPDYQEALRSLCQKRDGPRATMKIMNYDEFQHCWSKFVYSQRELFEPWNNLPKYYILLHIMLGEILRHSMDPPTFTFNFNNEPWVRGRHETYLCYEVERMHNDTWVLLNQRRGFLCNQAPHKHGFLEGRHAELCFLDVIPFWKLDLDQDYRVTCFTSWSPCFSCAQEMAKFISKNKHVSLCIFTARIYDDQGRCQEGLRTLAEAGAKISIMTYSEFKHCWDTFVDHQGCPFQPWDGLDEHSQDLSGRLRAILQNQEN

SMILES	inhibition
S=c1[nH]nc(-c2cc(-c3ccsc3)n[nH]2)n1-c1ccccc1	20.5% (inactive)
CCOc1ccc(Br)cc1S(=O)(=O)Nc1cccc(S(=O)(=O)N(CC)CC)c1	-8.57% (inactive)
CN(C(=O)c1cccc(NC(=O)Cc2cccc([N+](=O)[O-])c2)c1)C1CCCCC1	-1.19% (inactive)
COc1ccc(C2CC(c3ccccc3)=NN2C(=O)COC(=O)COc2ccccc2)cc1 (configuration not stated)	-5.97% (inactive)
CCOC(=O)C(NC(C)=O)C(=O)Nc1ccc(OC)cc1 (configuration not stated)	-5.93% (inactive)
COc1cccc(CN2CCN(Cc3ccc4cccc(F)c4n3)CC2CCO)c1 (configuration not stated)	-9.71% (inactive)
Cc1ccc([N+](=O)[O-])c(OCCCNCC(C)O)c1 (configuration not stated)	-8.53% (inactive)
S=c1[nH]nc2c3c4c(sc3ncn12)CCCC4	50.1% (active)
CCC(C)(C)NC(=O)c1cc([N+](=O)[O-])ccc1N1CCCCC1	-0.515% (inactive)
COCCN1C(=O)C(=O)/C(=C(/O)c2ccc(S(=O)(=O)N3CCOCC3)cc2)C1c1ccc(OC)c(OC)c1 (configuration not stated)	-5.33% (inactive)
COc1cccc(NC(=O)CN(C)C(=O)CSCc2nc3scc(-c4cccs4)c3c(=O)[nH]2)c1	-7.77% (inactive)
COc1cc(/C=C/C(=O)OCC(=O)N2CCOCC2)ccc1OCC#N	-3.2% (inactive)
Cc1ccnc(-n2sc3ccccc3c2=O)n1	87% (active)
NC(=O)Cn1nc([N+](=O)[O-])nc1Oc1ccc(Br)cc1	-11.7% (inactive)
O=C(NCC1CCCCC1)c1cc(S(=O)(=O)N2CCCCC2)ccc1N1CCOCC1	-1.87% (inactive)
CC(C)(C)NC(=O)Cn1cnc([N+](=O)[O-])n1	-1.06% (inactive)
CCN(CC)C(=O)CSC(Nc1cccc(F)c1)=C(C#N)C#N	-2.9% (inactive)
Cc1cccc(NC(=O)C2CCCN(C(=O)Nc3ccc(F)cc3)C2)c1C (configuration not stated)	-9.22% (inactive)
Cc1ccc(Sc2ccncc2S(N)(=O)=O)cc1	-12.3% (inactive)
CC(C)(C)n1nnnc1C(c1ccc2ncccc2c1)N1CCSCC1 (configuration not stated)	1.72% (inactive)
CCC(=O)Nc1ccccc1C(=O)N1CCN(Cc2ccccc2)CC1	-6.48% (inactive)
CC(=O)c1c(C)[nH]c(=S)c(C#N)c1-c1ccc(F)cc1	5.87% (inactive)
S=c1[nH]nc(-c2ccncc2)n1/N=C/c1ccccc1Cl	73.5% (active)

SMILES	inhibition
Cc1ccc(-n2c(N)c(C(=O)N3CCOCC3)sc2=S)c(C)c1	10.5% (inactive)
S=c1[nH]nc(-c2ccco2)n1/N=C/c1ccc(Br)s1	17% (inactive)
Cc1cccc(NC(=O)c2ccc(S(=O)(=O)N(C)CC3CCCO3)cc2)c1C (configuration not stated)	1.74% (inactive)
Fc1ccc(Nc2nnns2)cc1	48.9% (active)
CC(=O)N(C1=C(Cl)C(=O)c2ccccc2C1=O)c1ccc(C(=O)O)cc1	89.2% (active)
COc1ccc(N2C(=O)CC(SC(C)C)C2=O)cc1 (configuration not stated)	-8.49% (inactive)
CSCCC(NS(=O)(=O)c1ccc(C)cc1)C(=O)NCCc1c[nH]c2ccccc12 (configuration not stated)	-1.39% (inactive)
COc1ccc(OC)c(NC(=O)c2sc3nc(C)cc(C)c3c2N)c1	-11% (inactive)
S=c1[nH]nc(-c2cccs2)n1/N=C/c1cccs1	27.3% (inactive)
Nc1nonc1-n1nnc(C(=O)N/N=C/c2ccc(Cl)cc2)c1-c1ccc2c(c1)OCO2	1.23% (inactive)
COc1ccc(C2CC(c3ccc([N+](=O)[O-])cc3)=NN2C(C)=O)cc1 (configuration not stated)	1.76% (inactive)
Fc1ccccc1/C=N/n1c(-c2cccnc2)n[nH]c1=S	47.1% (active)
O=C(CN1CCCCC1)Nc1ccccc1C(=O)NC1CC1	-5.07% (inactive)
CC(=O)N1C(=O)/C(=C2\SC(=S)N(NC(=O)c3ccc(O)cc3)C2=O)c2ccccc21	1.88% (inactive)
Cc1ccccc1-n1cc(CNC(=O)C2CCC(=O)N(C3CC3)C2)cn1 (configuration not stated)	-4.71% (inactive)
Cc1noc(C)c1CSc1nc2cc(S(=O)(=O)N3CCOCC3)ccc2o1	45.8% (active)
Cc1ccc(NC(=O)CN(C)C(=O)c2ccc(Cl)c(S(=O)(=O)NCc3ccco3)c2)cc1	-5.2% (inactive)
Cc1[nH]c2ccccc2c1C(=O)CN1CC(C)CC(C)C1 (configuration not stated)	-4.14% (inactive)
CC(Oc1ccc(F)cc1)C(=O)Nc1ccccc1C(=O)NC1CC1 (configuration not stated)	-11.6% (inactive)
COC(=O)c1cccc(N2C(=O)C3C4C=CC(CC4)C3C2=O)c1 (configuration not stated)	-6.25% (inactive)
CCC(CC)c1nnc(NC(=O)C2CCN(C(=O)c3ccco3)CC2)s1	43.5% (active)
CC1(C)CC(=O)C2=C(C1)N=C1SCCC(=O)N1C2c1ccc(C(F)(F)F)cc1 (configuration not stated)	-0.591% (inactive)
Cc1ccc(S(=O)(=O)N2CCN(S(=O)(=O)N3CCOCC3)CC2)cc1	-5.83% (inactive)

SMILES	inhibition
COc1ccc2c(C)cc3nnnn3c2c1	-2.56% (inactive)
COc1ccc(N2C(=O)CC(Sc3n[nH]c(-c4ccc(C)cc4)n3)C2=O)cc1 (configuration not stated)	41.5% (active)
COc1cc(C2/C(=C(\O)c3ccc4c(c3)CC(C)O4)C(=O)C(=O)N2Cc2ccco2)ccc1O (configuration not stated)	-3.83% (inactive)
COc1cccc(NCCC(=O)c2cccc([N+](=O)[O-])c2)c1	1.63% (inactive)
CC(=O)Nc1ccc(S(=O)(=O)NCCC(=O)N2CCN(c3ccccc3Cl)CC2)cc1	-2.43% (inactive)
CCOc1cc(C(=S)N2CCOCC2)ccc1OS(=O)(=O)c1ccc(Br)cc1	-3.84% (inactive)
CCC1Sc2ccc(S(=O)(=O)CCC(=O)NCc3cccs3)cc2NC1=O (configuration not stated)	-2.6% (inactive)
Cc1ccc(-n2c(-c3ccc(Cl)cc3)n[nH]c2=S)cc1	11.5% (inactive)
CCN(CC)S(=O)(=O)c1cccc(-c2n[nH]c(=S)n2/N=C/c2ccc(C(=O)OC)cc2)c1	-5.7% (inactive)
CCOC(=O)c1cnc(Nc2nc3ccccc3o2)nc1CSC(=S)N1CCCCC1	-3.98% (inactive)
COC(=O)c1cccc(-n2[nH]nnc2=S)c1	59% (active)
O=C(Nc1ccncc1)Nc1ccc(F)cc1	-2.01% (inactive)
Cc1ccc(S(=O)(=O)N2CCC(Oc3ccc(-n4cnnn4)cc3)CC2)cc1	-1.49% (inactive)
C/C(=C(\C#N)C(=O)NCCCN1CCOCC1)N(C)C	-7.59% (inactive)
CC(CN1CCCCC1)OC(=O)c1ccccc1Cl (configuration not stated)	-6.81% (inactive)
COc1ccc(C)cc1NC(=O)CCS(=O)(=O)c1cccc2nonc12	-1.32% (inactive)
NC(=O)C1CCN(C(=O)c2ccc(F)c(S(=O)(=O)N3CCOCC3)c2)CC1	-4.4% (inactive)
S=c1[nH]nc(-c2ccco2)n1/N=C/c1ccccc1	44.3% (active)
Cc1occc1-c1nnc(SCC(=O)NC2(C#N)CCCC2)n1C	-13.5% (inactive)
COc1ccccc1/C=C/C=N/n1c(-c2ccc(Cl)cc2Cl)n[nH]c1=S	-7.26% (inactive)
COc1cccc(NC(=O)CSc2nnc(C3CCCCC3)n2N)c1	-9.04% (inactive)
Fc1ccc(/C=N/n2c(COc3ccccc3)n[nH]c2=S)cc1	13.5% (inactive)
O=C(NCC(=O)N1CCCC(C(F)(F)F)C1)c1ccccc1F (configuration not stated)	-2.23% (inactive)

SMILES	inhibition
COC(=O)COc1ccc(C2NC(=O)NC(C)=C2C(=O)NCc2ccccc2)cc1OC (configuration not stated)	-1.01% (inactive)
N#Cc1c(Cl)nc(-c2cccnc2)nc1-c1ccccc1	-2.3% (inactive)
COc1ccccc1OCC(=O)Nc1c2c(nn1-c1ccc(F)cc1)CS(=O)(=O)C2	-3.56% (inactive)
CC1c2nc3ccccc3n2C(CC(=O)NCCCN2CCOCC2)C(=O)N1Cc1ccccc1 (configuration not stated)	-9.69% (inactive)
O=C1CC(Sc2ncn[nH]2)C(=O)N1c1ccccc1 (configuration not stated)	41.6% (active)
O=S(=O)(N/N=C\c1cccn1-c1ccccc1)c1ccc2ccccc2c1	-6.33% (inactive)
Cc1cc(-c2n[nH]c(=S)n2-c2ccc(C)c(C)c2)no1	45.2% (active)
COc1c(C(C)C)oc2cc3oc(=O)ccc3cc12	-10.3% (inactive)
COc1ccc(O)c(C(=O)c2cnc3c(c2)c(-c2ccc(F)cc2)c(C#N)c(=O)n3C)c1	-3.05% (inactive)
CC(=O)N1CC[n+]2c(-c3ccc([N+](=O)[O-])cc3)csc21	54.4% (active)
O=[N+]([O-])c1ccccc1/C=N/n1c(COc2ccccc2)n[nH]c1=S	34.8% (inactive)
Nc1ccccc1SC(C[N+](=O)[O-])c1ccccc1 (configuration not stated)	75.7% (active)
Cc1ccsc1/C=N/n1c(=S)[nH]nc(C)c1=O	-0.898% (inactive)
O=c1[nH]c2ccccc2n2c(-c3ccccc3)nnc12	83.4% (active)
CCCn1c(NC(=O)C23CC4CC(CC(O)(C4)C2)C3)nc2ccccc21	-2.56% (inactive)
COc1ccc(NC(=O)c2sc(N3CCOCC3)nc2-c2ccccc2)c(OC)c1	-6.69% (inactive)
CCC(C)(C)NC(=O)C1c2ccccc2Oc2ccccc21	-0.78% (inactive)
COc1ccc(N2CC(C(=O)NCCS(=O)(=O)N3CCN(c4ccccc4)CC3)CC2=O)cc1 (configuration not stated)	-3.81% (inactive)
CCc1ccc2nc3sc(C(=O)Nc4nnc(CC)s4)c(N)c3cc2c1	-0.825% (inactive)
CCOC(=O)C1CCN(S(=O)(=O)c2cc(F)ccc2OC)CC1	-1.04% (inactive)
S=c1[nH]cc(-c2ccc(Cl)cc2)n1-c1ccccc1	-4.18% (inactive)
CC1(C)C[C@H]2C3=CCC4[C@@]5(C)CC[C@H](O)[C@](C)(CO)C5CC[C@@]4(C)[C@]3(C)C[C@@H](O)[C@@]2(CO)[C@@H](O)[C@@H]1O (some centres not stated)	-1.86% (inactive)
S=c1[nH]nc(-c2ccc(Cl)cc2)n1CC1CCCO1 (configuration not stated)	43.8% (active)
